A selection: hits, their analogues and other compounds. The true share with any hit is near 21%.
Shiga toxin inh: Shiga toxin inhibition. 9.2% of 290,000 active. AID 2315. Vero cells, Shiga toxin protein synthesis inhibition reporter. inhibition, % at 38.7 µM; in the data active = inhibition mostly above about 28%, no sharp cut-off; inactive = mostly below about 43%; note: 0% is about no effect
AMA1-RON2 inh: AMA1-RON2 (P. falciparum) interaction inhibition. AID 720542. 0.2% of 360,000 active. Potency, µM (doses to about 58.2 µM), inactives show at the top dose activity change, negative = inhibition, actives largely listed as inhibitors. AlphaScreen AMA1-biotinylated RON2 peptide binding;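 note: potency is the fitted concentration of half-maximal effect; 0% = vehicle wells and -100% = peptide control; nearly all actives have a fitted effect of over 45% in size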
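AMA1 (3D7) with his tag at 25 nM final met compounds first, then biotinylated RON2 peptide at 25 nM; detection used donor plus acceptor beads, 10 µg/mL apiece, read by AlphaScreen after 30 min at room temperature.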
Pf growth 48h: P. falciparum growth inhibition at 48 hours (one generation); P. falciparum luciferase growth in erythrocytes, 48 h; Potency, µM (doses to about 28.7 µM), inactives show top-dose activity change, negative = inhibition, hits mostly inhibitors; 5.9% of 310,000 active; note: potency is the fitted concentration of half-maximal effect; % is set by controls: 0 for no effect and ±100 for the full control effect
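Luciferase-expressing P. falciparum in infected erythrocytes (2% hematocrit, 0.1% parasitemia final) in RPMI 1640/0.5% Albumax were exposed to compound for 48 hours at 37 C, 5% CO2; growth read as luminescence.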
HCV inh: HCV inhibition. Huh7.5.1 HCVcc-Cre infection, luciferase reporter, 44 h. Potency, µM (series often up to 41.8 µM), for inactives: at the highest dose activity change, negative = inhibition, actives largely listed as inhibitors. 3.4% of 340,000 active. AID 651820; note: potency is the fitted concentration of half-maximal effect; % is set by controls: 0 for no effect and ±100 for the full control effect
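Antiviral activity was scored by luciferase reporter output from cells infected with HCVcc-Cre (~0.5 moi) in presence of compound, 44 h infection period, cells seeded 1,000/well 4 h prior.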
Pf growth 96h: P. falciparum growth inhibition at 96 hour, primary screen for plastid delayed-death inhibitors; P. falciparum luciferase reporter growth, 96 h; Potency, µM (doses to about 28.7 µM), inactives show at the highest dose activity change, negative = inhibition, hits mostly inhibitors; 6.9% of 320,000 active; AID 504834; note: potency is the fitted concentration of half-maximal effect; % is set by controls: 0 for no effect and ±100 for the full control effect
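P. falciparum expressing integrated firefly luciferase grown in erythrocytes (2% hematocrit, 0.05% parasitemia final) with compounds for 96 hours at 37 C, 5% CO2. Growth inhibition read as loss of luminescence after adding luciferase detection reagent.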
Cycloheximide cs: counter-screen hit for Shiga toxin inhibitors, cycloheximide; AID 2314; 12% of 300,000 active; max response, %; cell reporter, cycloheximide protein synthesis inhibition counterscreen; in the data active = max response mostly above about 13%, no sharp cut-off; inactive = mostly below about 14%; note: read at 38.3 µM for the half of the compounds with a filed dose; 0% is about no effect
Active calls of the source: *; i = inactive; ? = inconclusive; . = no result given; [ ] = remark or other dose. Unless noted, calls come from the whole dose curve; as a rule, active = well fitted curve in the direction sought with a large enough effect; inconclusive = small, poorly fitted or top-dose-only effect, or another doubt; inactive = no such curve, though single readings can be large; an effect the other way counts as inactive or inconclusive.

SMILES | Shiga toxin inh | AMA1-RON2 inh | Pf growth 48h | HCV inh | Pf growth 96h | Cycloheximide cs
CC(=O)N1CCN(c2ccccc2NC(=O)COc2cc(C)ccc2C(C)C)CC1 | -2 | -6% | ? | ? | . | -3
CC(=O)c1c(O)c2ccccc2n(Cc2ccccc2)c1=O | 21 | 39% | ? | -30% | 13µM* | -1
Cc1csc2nc(CSc3nc4ccccc4o3)c(Br)n12 | 78* | 0% | 122% | ? | . | 52*
COc1ccc(CN(CCCN2CCOCC2)C(=O)Nc2cccc(Cl)c2)cc1OC | -7 | -7% | ? | ? | 12µM* | -1
COC(=O)C(C)CCCC(C)CCCC(C)CCCC(C)C (centres undefined) | -6 | . | . | . | . | -7
Cn1c(=O)c2ccccc2n(CC(=O)N2CCCc3ccccc32)c1=O | -15 | -13% | -11% | -14% | 1% | 11
Cn1c(=N)n(CC(=O)c2ccccc2)c2ccccc21 | 24 | -1% | 264% | -17% | i | 23*
Cc1nc(SCC(=O)Nc2ccccc2Cl)oc1C | 15 | 13% | -30% | -2% | 46% | -1
CC1=C(C#N)C(c2cccnc2)C2=C(CC(c3ccc(Cl)cc3)CC2=O)N1 (centres undefined) | -11 | 1% | . | 8% | 6.6µM* | -7
O=c1oc2ccccc2c(O)c1CN1CCCCC1 | 9 | 25% | 35% | 12% | 15µM* | -3
Nc1ccc(Cc2ccccn2)cc1 | 13 | 4% | 29% | 14% | 7% | 1
O=C(O)c1ccccc1CC(CCc1ccccc1)C(=O)O (centres undefined) | . | ? | . | 5% | . | .
CCCCC(=O)OCC(=O)N1N=C(c2c[nH]c3ccccc23)C(O)C1c1ccc(OC)cc1 (centres undefined) | 8 | 3% | . | ? | -6% | 3
COc1cccc(Cn2cnc3c(NS(=O)(=O)c4cc(Cl)ccc4Cl)c(C)c(C)cc32)c1 | -2 | -15% | ? | ? | ? | -3
Cc1ccoc1C(=O)NCCNc1ccc(Cl)cc1[N+](=O)[O-] | 27 | -3%[11.6 µM] | 25% | ? | ? | 14*
O=C(Nc1ccccc1)c1cn2ccccc2n1 | 7 | -7% | 38% | 3% | 338% | 7
CCCCn1c(=O)c(CCC(=O)OCC(=O)NCc2ccc(OC)c(OC)c2)nc2ccccc21 | -3 | -5% | -27% | 10% | 3% | -2
Cc1cc(C(C)(C)C)cc(C)c1Cn1c2[n+](c3ccc(C(F)(F)F)cc31)CCCCC2 | -6 | 2% | 3.3µM* | 7.1µM* | ? | -5
O=S(=O)(Nc1cccc2cccnc12)c1ccc(S(=O)(=O)N2CCCC2)cc1 | -14 | 97% | 10µM* | 2.8µM* | ? | -1
CS(=O)(=O)N1N=C(c2ccc3nccnc3c2)CC1c1ccccc1 (centres undefined) | 35 | 1% | ? | -9% | ? | 17*
O=C(CN1C(=O)c2ccccc2S1(=O)=O)N1CCN(Cc2ccc3c(c2)OCO3)CC1 | -3 | 5% | -7% | 3% | 33% | -1
O=C(CCCN1C(=O)[C@H]2CC=CC[C@H]2C1=O)NCc1nc(-c2ccc(Cl)cc2)no1 | 14 | -11% | 12% | -1% | -12% | -3
CC(C)(C)C(O)(CC#CCN1CCCC1)c1ccccc1 (centres undefined) | -16 | -10% | -27% | -12% | 1% | 5
COc1ccc(NC(=O)C(c2ccccn2)N(C(C)=O)c2ccc(C)cc2)cc1 (centres undefined) | 60* | 1% | 30% | 15% | ? | 16*
COc1cc(NC(=O)c2ccccc2F)ccc1NC(=O)c1cc2ccccc2o1 | -5 | -5% | 19% | ? | 23% | -1
SMILES | Shiga toxin inh | AMA1-RON2 inh | Pf growth 48h | HCV inh | Pf growth 96h | Cycloheximide cs
Cc1cc(/C=C2/C(=O)NN(c3ccccc3)C2=O)c(C)n1-c1cccc(O)c1 | 60* | -11% | 10% | ? | -1% | 57*
COc1ccc(N=Cc2[nH]c3ccccc3c2O)cc1 | 42* | -11% | 17% | 23% | 160% | 31*
CC(=O)OCc1nc2sc3c(c2c(=O)[nH]1)CCCC3 | 12 | 6% | 9% | 10% | -10% | -1
OCC(CO)c1cnnc2ccccc12 | . | -2% | . | 36% | . | .
O=C(c1cccnc1)C1Cc2ccccc2C1=O (centres undefined) | -2 | 8% | ? | 14% | 7.4µM* | 6
CC1CN(CCCSc2ccc(Cl)cc2)CC(C)O1 (centres undefined) | 6 | -22% | 15% | 13µM* | ? | 10
COc1ccc(-c2nnn(Cc3ccccc3)n2)cc1OC | . | 10% | -5% | -27% | 38% | 11*
COc1cc(/C=C/C(=O)OCC(=O)Nc2cc(S(=O)(=O)N(C)C)ccc2Cl)ccc1O | 22 | -5% | -15% | ? | -2% | 10
O=C(CNS(=O)(=O)c1ccccc1)NCC(=O)OCc1ccc(Cl)cc1 | -1 | -2% | -6% | 2% | 4% | -3
COc1ccccc1NC(=O)CN1CCCCCC1 | -4 | 4% | 3% | 14% | 2% | -5
CCN(CC)S(=O)(=O)c1cccc(-c2nnc(SCC(N)=O)n2C)c1 | -5 | 7% | -3% | 3% | ? | 8
O=C(CSc1nc(-c2ccccc2)cc(=O)[nH]1)Nc1ccc(F)c(F)c1 | 14 | 2% | 1% | 13% | 29% | 9
CCOc1cc(N2CCOCC2)c(OCC)cc1NC(=O)c1nn(CC)c(=O)c2ccccc12 | . | -17% | 10µM* | ? | 2.6µM* | .
CN1C(=O)c2ccc(C(=O)Nc3ccc4c(c3)OCO4)cc2C1=O | 38 | -4% | 20% | 12% | 43% | 24*
COc1cccc(NC(=O)N(C)C[C@H]2OCc3cn(nn3)CCCC(=O)N([C@@H](C)CO)C[C@@H]2C)c1 | . | 0% | . | . | . | .
COc1ccccc1Nc1nc(-c2cccc(N3C(=O)c4ccccc4C3=O)c2)cs1 | -4 | -13%[2.32 µM] | 6% | 1% | 15µM* | 1
COc1cccc(Cn2cnc3c(NS(=O)(=O)c4ccc(Cl)cc4Cl)c(C)c(C)cc32)c1 | -4 | -2% | 25% | ? | 0% | -2
COc1ccc(CC(=O)OC(C)C(=O)NCc2ccc3c(c2)OCO3)cc1OC (centres undefined) | . | -1% | -14% | 18% | 8% | .
CCOCCCNC(=O)c1cc(Sc2nnc(C)s2)nc2ccccc12 | 2 | 2% | -24% | 10µM* | -19% | 2
CCCCn1c(=O)c2c(nc3n2CCCN3Cc2ccccc2)n(C)c1=O | -16 | -9% | 5.2µM* | -9% | ? | -4
N#C/C(=C\c1cccnc1)C(=O)Nc1ccc(O)cc1F | -4 | -2% | 1% | 6% | 3% | -4

From PubChem
